Data on 6 compounds can be found in PubChem BioAssay (EPA / NIEHS).

What is called AC50 is the concentration giving half of the maximal activity seen.

Calls of active or inactive are those of the source. Rule for the calls: active = hit-call score of the fitted dose curve at least 0.9, where 1 is the maximum; inactive = score below 0.9.

The nature of assay [1]: ATG_E_Box_CIS: Attagene CIS-FACTORIAL HepG2 Assay for human Enhancer Box (E-box) (AID 2282936). Conditions: HepG2 E-box cis-reporter transcription, actives raise or lower the signal. In a few lines:
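DMSO served as negative control and baseline for bidirectional fitting. Human hepatoma HepG2 cells, transiently transfected with cis-reporter constructs, were dosed 24 h; reporter mRNA read by RT-PCR and capillary electrophoresis.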

A short description of assay [2]: ATG_M_61_CIS: Attagene CIS-FACTORIAL HepG2 Assay for M61 Transcription Factor (Internal Marker) (AID 2282937). Conditions: HepG2 Attagene CIS-FACTORIAL M61 internal marker reporter; actives raise or lower the signal. In a few lines: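 Endogenous transcription factor activity in HepG2 is read through transiently transfected cis-element reporter units. After 24 h dosing, RNA undergoes reverse transcription, PCR and primer extension with 6-FAM before capillary electrophoresis; DMSO-referenced bidirectional fit.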

Assay [3] can be described thus: ATG_EGR_CIS: Attagene CIS-FACTORIAL HepG2 Assay for human Early Growth Response 1 (EGR1) (AID 2282938). The conditions noted are these: HepG2 Attagene CIS-FACTORIAL EGR reporter mRNA; actives raise or lower the signal. In a few lines:
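Activity is taken as induction or loss of reporter mRNA versus DMSO, fitted bidirectionally. Transcripts from cis-regulated reporter units in transiently transfected HepG2 were measured after 24 h by RT-PCR with capillary electrophoresis.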

A short description of assay [4]: ATG_ERE_CIS: Attagene CIS-FACTORIAL HepG2 Assay for Estrogen Response Element (ERE) (AID 2282940). The conditions noted are these: HepG2 ERE cis-reporter, Attagene RNA transcript; actives raise or lower the signal. In a few lines: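 HepG2 cells transiently transfected with multiplexed cis-element reporter units, measuring endogenous transcription factor activity; ERE reporter mRNA quantified after 24 h exposure by RT-PCR, fluorescent labelling, HpaI digestion and capillary electrophoresis. Bidirectional change versus DMSO.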

A short description of assay [5]: ATG_Ets_CIS: Attagene CIS-FACTORIAL HepG2 Assay for human Erythroblast Transformation Specific (ETS) (AID 2282941). The conditions noted are these: HepG2 ETS cis-reporter transcription, actives raise or lower the signal. In a few lines: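 After transient cis-reporter transfection, HepG2 cells receive test chemical for 24 h. Reporter mRNA levels, measured by RT-PCR and capillary electrophoresis fluorescence, are analysed bidirectionally relative to the DMSO baseline.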

The target of assay [6] is Hepatocyte nuclear factor 3-beta (Homo sapiens) (UniProt Q9Y261). Put plainly: ATG_FoxA2_CIS: Attagene CIS-FACTORIAL HepG2 Assay for human Forkhead box A2 (FOXA2) (AID 2282942). Conditions: HepG2 cis-reporter transcription factor activity, 24 h; actives raise or lower the signal. A digest of the protocol:
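Reporter transcript induction is measured by fluorescence after capillary electrophoresis of RT-PCR products from HepG2 cells exposed 24 h. Cis-regulated reporter units report endogenous factor activity; curves fitted both directions against DMSO.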

Assay [7] can be described thus: ATG_FoxO_CIS: Attagene CIS-FACTORIAL HepG2 Assay for human Forkhead box O (FoxO) (AID 2282943). Conditions: HepG2 Attagene cis-reporter, FoxO element, mRNA; actives raise or lower the signal. In a few lines: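 HepG2, transient MRTU transfection (cis element, endogenous TFs). Dose 24 h. TriZol RNA → oligo(dT) RT → PCR → 6-FAM primer extension → HpaI cut → CE. Gain/loss vs DMSO.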

A short description of assay [8]: ATG_GATA_CIS: Attagene CIS-FACTORIAL HepG2 Assay for human GATA Binding Protein (AID 2282944). Conditions: HepG2 GATA cis-element reporter, Attagene multiplex mRNA; actives raise or lower the signal. In a few lines:
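HepG2 cells transiently transfected with multiplexed cis-element reporter units measure endogenous GATA activity; after 24 h compound exposure, reporter mRNA quantified by RT-PCR and capillary electrophoresis. Changes fitted in both directions vs DMSO.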

A short description of assay [9]: ATG_GLI_CIS: Attagene CIS-FACTORIAL HepG2 Assay for human Zinc Finger Protein GLI1 (AID 2282945). Conditions: HepG2, Attagene cis-factorial reporter mRNA, GLI element; actives raise or lower the signal. A digest of the protocol:
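Bidirectional curve fits relative to DMSO, using reporter mRNA levels from RT-PCR plus capillary electrophoresis. Cells were HepG2 transiently carrying cis-regulated reporter constructs, harvested 24 h after dosing.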

A short description of assay [10]: ATG_GRE_CIS: Attagene CIS-FACTORIAL HepG2 Assay for human Glucocorticoid Response Elements (GRE) (AID 2282947). Conditions: HepG2 GRE cis-reporter, Attagene multiplex mRNA; actives raise or lower the signal. In a few lines:
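Assay uses human hepatoma HepG2 cells transfected with cis-promoter reporter units, exposed 24 h. mRNA from reporters detected by RT-PCR plus capillary electrophoresis; DMSO serves as negative control and baseline.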

Assay [11] is described as follows: ATG_ISRE_CIS: Attagene CIS-FACTORIAL HepG2 Assay for human Interferon Regulatory Factor 1 (IRF1) binding to an Interferon-Stimulated Response Element (ISRE) (AID 2282948). The conditions noted are these: HepG2 ISRE cis-reporter (Attagene), mRNA transcription readout; actives raise or lower the signal. A digest of the protocol:
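Quantitation relies on labelled RT-PCR fragments separated by capillary electrophoresis. Human HepG2 cells bearing cis-promoter reporter constructs were treated 24 h; DMSO served as baseline for bidirectional fitting.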

A short description of assay [12]: ATG_M_32_CIS: Attagene CIS-FACTORIAL HepG2 Assay for M32 Transcription Factor (Internal Marker) (AID 2282949).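 Note: background control marker of the multiplexed CIS panel rather than a real target.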 Conditions: HepG2 Attagene cis-factorial M32 reporter, mRNA; actives raise or lower the signal. A digest of the protocol:
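Internal background marker read-out: RT-PCR/capillary electrophoresis fluorescence of reporter transcripts from transiently transfected HepG2 cells after 24 h chemical exposure. Activity fitted bidirectionally relative to DMSO negative control.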

Assay [13] in a line: ATG_M_06_CIS: Attagene CIS-FACTORIAL HepG2 Assay for M06 Transcription Factor (Internal Marker) (AID 2282950). The conditions noted are these: HepG2 Attagene CIS-FACTORIAL M06 internal marker reporter; actives raise or lower the signal. A digest of the protocol: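 Internal background marker within multiplexed cis-reporter HepG2 system. Cells transiently transfected, dosed 24 h; reporter mRNA measured by RT-PCR, HpaI digestion and capillary electrophoresis. Bidirectional fit relative to DMSO.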

For assay [14], the target named is Hypoxia-inducible factor 1-alpha (Homo sapiens) (UniProt Q16665). Put plainly: ATG_HIF1a_CIS: Attagene CIS-FACTORIAL HepG2 Assay for human Hypoxia Inducible Factor 1 (HIF1A) (AID 2282951). Conditions: HepG2 Attagene cis-factorial HIF1a reporter transcription; actives raise or lower the signal. A digest of the protocol:
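Fluorescence intensity of capillary-separated, 6-FAM-labelled reporter amplicons gives mRNA induction in HepG2 cells carrying transfected cis-promoter reporter units; cells exposed 24 h, responses fitted up or down from DMSO.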

The target in assay [15] is Hepatocyte nuclear factor 6 (Homo sapiens) (UniProt Q9UBC0). Put plainly: ATG_HNF6_CIS: Attagene CIS-FACTORIAL HepG2 Assay for human Hepatocyte Nuclear Factor 6 (HNF6) (AID 2282952). Conditions: HepG2 Attagene cis-factorial HNF6 reporter transcription; actives raise or lower the signal. A digest of the protocol: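 Multiplexed mRNA reporter assay in transfected HepG2; 24 h dosing; RT-PCR plus capillary electrophoresis fluorescence; DMSO-referenced bidirectional curve fitting.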

The target of assay [16] is Heat shock factor protein 1 (Homo sapiens) (UniProt Q00613). The experiment in a line: ATG_HSE_CIS: Attagene CIS-FACTORIAL HepG2 Assay for human Heat Shock Transcription Factor 1 (HSE) (AID 2282953). Conditions: HepG2 HSE cis-reporter, Attagene RNA transcription; actives raise or lower the signal. A digest of the protocol: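 HepG2 cells transfected with cis-promoter reporter units sensing endogenous transcription factor activity; reporter mRNA quantified 24 h post-dose by RT-PCR and capillary electrophoresis of 6-FAM-labelled products. Bidirectional fitting against DMSO.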

Assay [17] can be described thus: ATG_MRE_CIS: Attagene CIS-FACTORIAL HepG2 Assay for human Metal Responsive Element (MRE) (AID 2282954). The conditions noted are these: HepG2 MRE cis-reporter transcription, Attagene multiplex; actives raise or lower the signal. In a few lines: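 After a 24 h chemical exposure, transiently transfected HepG2 cells yield RNA whose reporter sequences are amplified, FAM-labelled and sized by capillary electrophoresis. Curves are fitted bidirectionally relative to DMSO.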

Assay [18] in a line: ATG_PBREM_CIS: Attagene CIS-FACTORIAL HepG2 Assay for human Phenobarbital-responsive Enhancer Module (PBREM) (AID 2282955). The conditions noted are these: HepG2 PBREM cis-reporter, Attagene multiplexed transcription; actives raise or lower the signal. In a few lines:
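Cells were transfected with cis-element reporter units and treated for 24 h, after which RNA was extracted and reporter transcripts measured by RT-PCR and capillary electrophoresis.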

For assay [19], the target named is Bile acid receptor (Homo sapiens) (UniProt Q96RI1). The experiment in a line: ATG_IR1_CIS: Attagene CIS-FACTORIAL HepG2 Assay for human Nuclear Receptor Subfamily 1 Group H Member 4 (NR1H4), IR1 submotif (AID 2282946). Conditions: IR1 reporter transcription, actives raise or lower the signal. In a few lines:
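Cells (human HepG2) carry transiently transfected cis-promoter reporter transcription units. Compounds are incubated 24 h, total RNA is reverse-transcribed and amplified, and labelled fragments are resolved by capillary electrophoresis. Curves use DMSO as baseline.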

Sequence of Hypoxia-inducible factor 1-alpha (Homo sapiens) (Q16665 whole entry, looked up): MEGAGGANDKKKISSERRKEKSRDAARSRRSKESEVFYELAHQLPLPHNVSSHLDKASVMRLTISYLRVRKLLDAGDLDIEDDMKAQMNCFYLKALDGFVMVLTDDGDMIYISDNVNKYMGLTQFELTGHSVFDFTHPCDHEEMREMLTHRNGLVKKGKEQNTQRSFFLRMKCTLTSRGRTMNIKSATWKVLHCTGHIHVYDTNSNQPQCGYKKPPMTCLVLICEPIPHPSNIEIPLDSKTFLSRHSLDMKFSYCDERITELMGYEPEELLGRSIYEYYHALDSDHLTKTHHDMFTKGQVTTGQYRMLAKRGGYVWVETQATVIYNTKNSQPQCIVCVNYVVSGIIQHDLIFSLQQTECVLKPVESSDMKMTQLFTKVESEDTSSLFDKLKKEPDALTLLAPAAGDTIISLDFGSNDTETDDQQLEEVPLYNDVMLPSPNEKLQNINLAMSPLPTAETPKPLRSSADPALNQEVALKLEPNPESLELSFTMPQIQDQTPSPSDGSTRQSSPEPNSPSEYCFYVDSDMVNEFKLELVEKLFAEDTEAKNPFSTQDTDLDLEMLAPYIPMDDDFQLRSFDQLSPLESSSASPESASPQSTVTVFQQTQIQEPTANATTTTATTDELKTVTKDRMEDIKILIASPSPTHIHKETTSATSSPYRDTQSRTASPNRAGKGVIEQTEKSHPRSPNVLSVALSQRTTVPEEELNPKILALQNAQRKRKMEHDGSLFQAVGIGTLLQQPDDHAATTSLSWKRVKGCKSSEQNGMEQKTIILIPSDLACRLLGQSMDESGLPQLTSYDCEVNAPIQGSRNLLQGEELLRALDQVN
Sequence of Heat shock factor protein 1 (Homo sapiens) (Q00613 whole entry, looked up): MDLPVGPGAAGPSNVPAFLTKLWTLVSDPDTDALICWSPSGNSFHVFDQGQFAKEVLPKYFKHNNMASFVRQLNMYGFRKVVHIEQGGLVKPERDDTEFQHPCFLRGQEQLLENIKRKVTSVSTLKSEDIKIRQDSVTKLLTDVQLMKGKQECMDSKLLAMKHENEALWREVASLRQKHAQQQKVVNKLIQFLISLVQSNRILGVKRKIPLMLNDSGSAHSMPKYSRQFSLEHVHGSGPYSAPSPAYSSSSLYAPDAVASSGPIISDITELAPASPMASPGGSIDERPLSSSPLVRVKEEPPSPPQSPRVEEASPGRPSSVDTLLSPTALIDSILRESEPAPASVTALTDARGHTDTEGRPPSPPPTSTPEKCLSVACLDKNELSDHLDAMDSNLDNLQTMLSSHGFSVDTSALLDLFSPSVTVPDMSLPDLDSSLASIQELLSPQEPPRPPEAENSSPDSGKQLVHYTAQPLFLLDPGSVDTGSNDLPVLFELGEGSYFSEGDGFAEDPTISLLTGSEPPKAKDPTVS
Sequence of Bile acid receptor (Homo sapiens) (Q96RI1 whole entry, looked up, the tested form may be a part): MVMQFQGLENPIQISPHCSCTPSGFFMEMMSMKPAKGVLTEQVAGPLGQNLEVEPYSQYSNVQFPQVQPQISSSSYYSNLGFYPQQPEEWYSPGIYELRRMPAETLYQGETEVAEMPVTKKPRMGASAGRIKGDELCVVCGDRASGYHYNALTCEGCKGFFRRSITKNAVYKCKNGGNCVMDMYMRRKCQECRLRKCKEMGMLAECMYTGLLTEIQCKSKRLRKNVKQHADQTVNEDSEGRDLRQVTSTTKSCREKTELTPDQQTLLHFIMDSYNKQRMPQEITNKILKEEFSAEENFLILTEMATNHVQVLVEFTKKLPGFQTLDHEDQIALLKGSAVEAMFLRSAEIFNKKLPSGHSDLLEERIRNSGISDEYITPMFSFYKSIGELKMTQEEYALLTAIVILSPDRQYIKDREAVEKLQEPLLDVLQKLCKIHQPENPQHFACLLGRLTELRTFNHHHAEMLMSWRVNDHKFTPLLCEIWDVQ
Sequence of Hepatocyte nuclear factor 6 (Homo sapiens) (Q9UBC0 whole entry, looked up): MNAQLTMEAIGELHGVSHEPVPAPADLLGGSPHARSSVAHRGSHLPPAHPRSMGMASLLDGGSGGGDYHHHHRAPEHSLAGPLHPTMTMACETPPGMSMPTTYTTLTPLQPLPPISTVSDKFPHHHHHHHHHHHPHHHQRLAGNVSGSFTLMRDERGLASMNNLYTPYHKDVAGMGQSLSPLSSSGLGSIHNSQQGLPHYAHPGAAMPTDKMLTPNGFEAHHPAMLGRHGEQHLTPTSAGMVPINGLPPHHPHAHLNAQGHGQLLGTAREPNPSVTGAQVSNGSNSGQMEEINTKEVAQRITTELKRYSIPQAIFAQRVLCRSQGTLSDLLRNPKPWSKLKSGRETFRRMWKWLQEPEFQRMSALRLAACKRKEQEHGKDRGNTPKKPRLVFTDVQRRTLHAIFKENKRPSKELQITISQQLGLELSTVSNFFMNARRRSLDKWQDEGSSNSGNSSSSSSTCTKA
Sequence of Hepatocyte nuclear factor 3-beta (Homo sapiens) (Q9Y261 whole entry, looked up): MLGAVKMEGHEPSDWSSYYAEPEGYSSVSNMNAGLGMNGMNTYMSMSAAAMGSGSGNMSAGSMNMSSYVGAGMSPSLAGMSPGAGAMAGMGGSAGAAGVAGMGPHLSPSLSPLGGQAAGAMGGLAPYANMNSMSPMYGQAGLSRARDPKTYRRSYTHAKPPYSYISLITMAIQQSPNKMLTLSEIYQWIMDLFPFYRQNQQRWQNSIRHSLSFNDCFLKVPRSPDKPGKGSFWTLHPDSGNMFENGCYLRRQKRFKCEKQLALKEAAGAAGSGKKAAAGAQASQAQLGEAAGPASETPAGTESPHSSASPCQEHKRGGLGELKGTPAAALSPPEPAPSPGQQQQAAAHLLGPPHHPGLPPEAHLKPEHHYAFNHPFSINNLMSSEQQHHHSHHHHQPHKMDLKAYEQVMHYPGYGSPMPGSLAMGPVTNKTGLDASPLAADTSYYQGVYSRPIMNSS

On to `O=C(NC(=O)c1c(F)cccc1F)Nc1cc(Cl)c(OC(F)(F)C(F)F)c(Cl)c1`, for which the result in assay [1], in assay [2], in [3], in assay [4], in assay [5] and in [6] was inactive. In addition, the compound was classed as inactive in assay [7], in assay [8], in assay [9], in assay [10], in assay [11] and in [12]. Also, the call in assay [13], in assay [14], in assay [15], in assay [16], in assay [17] and in assay [18] was inactive.

In the case of `ClC1=C(Cl)[C@]2(Cl)[C@@H]3[C@H]4C[C@H]([C@@H]5O[C@H]45)[C@@H]3[C@@]1(Cl)C2(Cl)Cl`, the result in assay [1], in [2], in [3], in assay [5], in assay [6] and in assay [7] was inactive. Further, the result in assay [8], in assay [9], in [10], in assay [11], in assay [12] and in assay [13] was inactive. Moreover, the result in [14], in assay [15], in assay [16] and in assay [17] was inactive. Further, the AC50 in assay [4] was 0.279 µM (active).

Regarding `O=NN(c1ccccc1)c1ccccc1`, the outcome in assay [1], in assay [2], in assay [3], in assay [5], in assay [6] and in [7] was inactive. In addition, the compound was classed as inactive in [8], in assay [9], in [19], in assay [10], in assay [11] and in [12]. Besides, the call in assay [14], in [15], in [16] and in assay [17] was inactive. Further, the AC50 in [4] was 26.1 µM (active).

On to `O=C(NC(=O)c1cc(F)c(F)cc1Cl)Nc1cc(F)ccc1N1CCC(C(=O)O)CC1`, for which the result in [1], in [2], in [3], in [4], in assay [5] and in assay [6] was inactive. For the same compound, the call in assay [7], in assay [8], in assay [9], in assay [10], in assay [11] and in assay [12] was inactive. In addition, the compound was classed as inactive in [14], in assay [15], in assay [16] and in [17].

In the case of `CCC(C)c1cc([N+](=O)[O-])cc([N+](=O)[O-])c1O` (stereo not drawn), the result in assay [1], in assay [2], in [3], in assay [4], in assay [5] and in assay [6] was inactive. In addition, the call in assay [7], in [8], in [9], in [19], in [10] and in [12] was inactive. The result in assay [14], in assay [15], in assay [16] and in assay [18] was inactive. Further, the AC50 is 8.83 µM (active) in assay [11] and 13.5 µM (active) in assay [17].

`C1CC2OC2CC1C1CO1` (stereo not drawn): the result in assay [1], in [2], in assay [3], in assay [4], in assay [5] and in [6] was inactive. The compound was called inactive in assay [7], in [8], in [9], in assay [19], in assay [11] and in assay [12]. Further, the outcome in assay [14], in [15], in assay [16], in assay [17] and in assay [18] was inactive.
